Test results from PubChem BioAssay (NCI).
Compounds without any hit were thinned out: in the full panel of roughly 83,000, 20% have a hit.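 48-hour exposure, single concentration, 96-well plates; percent growth endpoint where 0 means no net growth. Active: below 10.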 A number with no mark means an inactive call. Calls of active or inactive are those of the source.

Tested on: SK-OV-3 ovarian
Assay: NCI-60 one-dose screen, 48 h (100 = growth as untreated, 0 = no growth, -100 = all killed)
Conditions: 10 µM

Structure (SMILES) | growth
COc1ccc(-c2cc(-c3ccc(Cl)cc3)nc(SCCCCCCC(=O)NO)n2)cc1OC | 58.2%
COc1cc2ncnc(NC3CCC(O)CC3)c2cc1OC (stereo unspecified) | 109%
COc1cc(C)ccc1Oc1nc(Nc2ccc(N3CCOCC3)cc2)ncc1NC(=O)Nc1cc(C(F)(F)F)cc(C(F)(F)F)c1 | 101%
CCC(C)[C@H](NC(C)=O)C(=O)N[C@@H](CCCNC(=N)N)C(=O)N[C@@H](CCCCN)C(=O)N[C@@H](CC1CCC(O)CC1)C(=O)NC(C(=O)N[C@@H](CCSC)C(=O)N[C@@H](CCCNC(=N)N)C(=O)N[C@@]1(C)CCC/C=C\CCC[C@@](C)(C(=O)NC(C(=O)N[C@@H](CCC(=O)O)C(=O)N[C@@H](CC(C)C)C(=O)N[C@H](C(=O)N[C@@H](CCC(=O)O)C(N)=O)C(C)C)[C@@H](C)O)NC(=O)[C@H](CCC(N)=O)NC(=O)[C@H](CC(C)C)NC(=O)[C@H](CC(C)C)NC1=O)[C@@H](C)O (stereo partly specified) | 98.4%
CN1C(=O)C2(Nc3cc(Cl)ccc3S2)c2cc(Cl)ccc21 (stereo unspecified) | 96.1%
CC(=O)Nc1ccc2c(c1)C(=O)c1cccc(C(=O)O)c1-2 | 108%
O=C(CNc1nnc(-c2cccnc2SCc2ccccc2)s1)Nc1nc(Cl)cc(Cl)n1 | 99.2%
CCOC(=O)c1cc(C(=O)c2cc(OC)c(OC)c(OC)c2)n2nc(C)ccc12 | 24.1%
COc1cc(/C=C/c2cc(/C=C/c3ccc(O)c(OC)c3)[nH]c(=O)n2)ccc1O | 71.6%
O=C1CSC(=S)N1/N=C/c1ccc(Cl)s1 | 92.6%
COc1ccc(-c2onc(N)c2-c2cc(OC)c3c(c2)OCO3)cc1 | 38.7%
COc1cc(/C=C/c2cc(/C=C/c3ccc(O)c(OC)c3)n(C(=O)Nc3ccc(C)cc3)n2)ccc1O | -29.1% (active)
COc1cc(NC(=O)Nc2cnc(Nc3ccc(N4CCOCC4)cc3)nc2Oc2cccc(OC)c2)cc(OC)c1 | 42.2%
CC(=O)N[C@H](C(=O)N[C@@H](CCCNC(=N)N)C(=O)N[C@@H](CCCCN)C(=O)N[C@@H](CCCNC(=N)N)C(=O)NC(C(=O)N[C@@H](CC(C)C)C(=O)N[C@@H](CCCNC(=N)N)C(=O)N[C@@]1(C)CCC/C=C\CCC[C@@](C)(C(=O)N[C@@H](CCCNC(=N)N)C(=O)N[C@@H](CCC(=O)O)C(=O)N[C@@H](CC(C)C)C(=O)N[C@H](C(=O)N[C@@H](CCC(=O)O)C(N)=O)C(C)C)NC(=O)[C@H](CCC(N)=O)NC(=O)[C@H](CC(C)C)NC(=O)[C@H](CC(C)C)NC1=O)[C@@H](C)O)C(C)C (stereo partly specified) | 53.3%
Oc1ccc(/C=N/N=C2c3ccccc3-c3ccccc32)c(O)c1 | 84.7%
C[C@@H](C[C@H](CCO)c1ccccc1)c1ccc2ccccc2c1 | 23.8%

Tested on: IGROV1 ovarian
Assay: as above
Conditions: 10 µM

Structure (SMILES) | growth
Oc1cccc(-c2nc3sccn3c2-c2ccncn2)c1 | 91.2%
CCOC(=O)c1cc(C(=O)c2cc(OC)c(OC)c(OC)c2)n2ccc(-c3cc[n+](CC(=O)c4cc(OC)c(OC)c(OC)c4)cc3)cc12 | 83.2%
C[C@H]1[C@H](OC(=O)CCC(=O)O)O[C@@H]2O[C@]3(C)CC[C@H]4[C@H](C)CC[C@@H]1[C@@]24OO3 | 54.5%
COc1ccc(C(=O)N/N=C/c2cc(C(F)(F)F)ccc2Cl)cc1 | 106%
COc1ccc(-c2cc(-c3ccc(Cl)cc3)nc(SCCCC(=O)NO)n2)cc1OC | -1.77% (active)
CCC(=O)OC1CCC2C3CCC(=O)OC3C(C)(CCC(=O)O)CC12C (stereo unspecified) | 25.4%
OCC1OC(n2ccc3c(NO)ncnc32)C(O)C1O (stereo unspecified) | -32.1% (active)
CC(C)(C)c1ccc(S(=O)(=O)N[C@H]2CC[C@H]3[C@@H]4CCc5cc(O)c([N+](=O)[O-])cc5[C@H]4CC[C@]23C)cc1 | 78.1%
COc1cc(-c2nn(-c3cccc(NC(=O)CCNc4ccc(N5CCOCC5)cc4)c3)cc2-c2ccncc2)ccc1Cl | 27.3%
COc1cc(-c2nn(-c3cccc(NC(=O)CN4CCOCC4)c3)cc2-c2cccnc2)ccc1Cl | 79.6%
O=C(CCCSc1nc(-c2ccccc2)cc(-c2ccc(Cl)cc2)n1)NO | 22.3%
CC(C)N(CCOc1cccc(-c2nc3sccn3c2-c2ccnc(S(C)(=O)=O)n2)c1)C(C)C | 94.7%
O=C(CCC(C(=O)c1ccccc1)c1ccccc1)c1ccccc1 (stereo unspecified) | 79.3%
COc1ccc(-c2csc(NC(=O)c3ccc(Cc4n[nH]c(=O)c5cccnc45)cc3)n2)cc1 | 75.4%
COc1cc(-c2nn(-c3cccc(NC(=O)CCN4CCN(Cc5ccccc5)CC4)c3)cc2-c2ccncc2)ccc1Cl | 31.9%
COc1cc2cc(Oc3ccc(NC(=O)c4cc(C(F)(F)F)cc(C(F)(F)F)c4)cc3)c(C)nc2cc1OC | 43.9%
C[C@]12CCC3c4ccc(O)cc4C[C@@H](CCCCCCCCCS(=O)CCCC(F)(F)C(F)(F)F)C3C1CC[C@@H]2O (stereo partly specified) | 92.3%
Cc1cc(Cl)ccc1Nc1nc(C(F)(F)F)ccc1C(=O)N/N=C/c1cccc(O)c1 | 27.7%
COc1cc(C(=O)/C=C/c2c[nH]c3ccccc23)cc(OC)c1OC | 27.7%
CCOC(=O)CC(S(=O)(=O)c1ccccc1)S(=O)(=O)c1ccccc1 | 107%

Structure (SMILES) | growth
CCNCC(=O)Nc1ccc(C(=O)OCC)cc1 | 99.3%
CCCc1cn(CC(=O)Nc2nc3ccccc3s2)nn1 | 97.3%
COc1cc2cc(Oc3ccc(NC(=O)Nc4ccc(Cl)c(C(F)(F)F)c4)cc3)c(C)nc2cc1OC | -7.69% (active)
COc1cc(/C=C2\CCCC3=C2NC(N)=NC3c2cc(OC)c(OC)c(OC)c2)cc(OC)c1OC (stereo unspecified) | -19.4% (active)
COc1ccc(-c2cc(-c3ccc(Cl)cc3)nc(SCCCCCCC(=O)NO)n2)cc1OC | 35.9%
COc1cc2ncnc(NC3CCC(O)CC3)c2cc1OC (stereo unspecified) | 97.1%
COc1cc(C)ccc1Oc1nc(Nc2ccc(N3CCOCC3)cc2)ncc1NC(=O)Nc1cc(C(F)(F)F)cc(C(F)(F)F)c1 | 64%
CCC(C)[C@H](NC(C)=O)C(=O)N[C@@H](CCCNC(=N)N)C(=O)N[C@@H](CCCCN)C(=O)N[C@@H](CC1CCC(O)CC1)C(=O)NC(C(=O)N[C@@H](CCSC)C(=O)N[C@@H](CCCNC(=N)N)C(=O)N[C@@]1(C)CCC/C=C\CCC[C@@](C)(C(=O)NC(C(=O)N[C@@H](CCC(=O)O)C(=O)N[C@@H](CC(C)C)C(=O)N[C@H](C(=O)N[C@@H](CCC(=O)O)C(N)=O)C(C)C)[C@@H](C)O)NC(=O)[C@H](CCC(N)=O)NC(=O)[C@H](CC(C)C)NC(=O)[C@H](CC(C)C)NC1=O)[C@@H](C)O (stereo partly specified) | 100%
CN1C(=O)C2(Nc3cc(Cl)ccc3S2)c2cc(Cl)ccc21 (stereo unspecified) | 102%
CC(=O)Nc1ccc2c(c1)C(=O)c1cccc(C(=O)O)c1-2 | 135%
O=C(CNc1nnc(-c2cccnc2SCc2ccccc2)s1)Nc1nc(Cl)cc(Cl)n1 | 96.6%
CCOC(=O)c1cc(C(=O)c2cc(OC)c(OC)c(OC)c2)n2nc(C)ccc12 | 39.8%
COc1cc(/C=C/c2cc(/C=C/c3ccc(O)c(OC)c3)[nH]c(=O)n2)ccc1O | 93.1%
O=C1CSC(=S)N1/N=C/c1ccc(Cl)s1 | 100%
COc1ccc(-c2onc(N)c2-c2cc(OC)c3c(c2)OCO3)cc1 | 41.5%
COc1cc(/C=C/c2cc(/C=C/c3ccc(O)c(OC)c3)n(C(=O)Nc3ccc(C)cc3)n2)ccc1O | 4.76% (active)
COc1cc(NC(=O)Nc2cnc(Nc3ccc(N4CCOCC4)cc3)nc2Oc2cccc(OC)c2)cc(OC)c1 | 43.4%
CC(=O)N[C@H](C(=O)N[C@@H](CCCNC(=N)N)C(=O)N[C@@H](CCCCN)C(=O)N[C@@H](CCCNC(=N)N)C(=O)NC(C(=O)N[C@@H](CC(C)C)C(=O)N[C@@H](CCCNC(=N)N)C(=O)N[C@@]1(C)CCC/C=C\CCC[C@@](C)(C(=O)N[C@@H](CCCNC(=N)N)C(=O)N[C@@H](CCC(=O)O)C(=O)N[C@@H](CC(C)C)C(=O)N[C@H](C(=O)N[C@@H](CCC(=O)O)C(N)=O)C(C)C)NC(=O)[C@H](CCC(N)=O)NC(=O)[C@H](CC(C)C)NC(=O)[C@H](CC(C)C)NC1=O)[C@@H](C)O)C(C)C (stereo partly specified) | 60.3%
Oc1ccc(/C=N/N=C2c3ccccc3-c3ccccc32)c(O)c1 | 71.2%
C[C@@H](C[C@H](CCO)c1ccccc1)c1ccc2ccccc2c1 | -54.5% (active)
